According to PubChem BioAssay AID624172 (National Center for Advancing Translational Sciences (NCATS), 2012):
About 25 (0.007%) of roughly 380,000 compounds were called active. The call rests on the fitted dose curve; in most records, active means well fitted activation curve with a large enough effect; inconclusive means small, poorly fitted or top-dose-only effect; inactive means no such curve, though single readings can be large or run the other way. Only a sample is shown.

Molecular target: Glucagon-like peptide 1 receptor (Homo sapiens) (UniProt P43220)
Sequence (P43220 whole entry, looked up): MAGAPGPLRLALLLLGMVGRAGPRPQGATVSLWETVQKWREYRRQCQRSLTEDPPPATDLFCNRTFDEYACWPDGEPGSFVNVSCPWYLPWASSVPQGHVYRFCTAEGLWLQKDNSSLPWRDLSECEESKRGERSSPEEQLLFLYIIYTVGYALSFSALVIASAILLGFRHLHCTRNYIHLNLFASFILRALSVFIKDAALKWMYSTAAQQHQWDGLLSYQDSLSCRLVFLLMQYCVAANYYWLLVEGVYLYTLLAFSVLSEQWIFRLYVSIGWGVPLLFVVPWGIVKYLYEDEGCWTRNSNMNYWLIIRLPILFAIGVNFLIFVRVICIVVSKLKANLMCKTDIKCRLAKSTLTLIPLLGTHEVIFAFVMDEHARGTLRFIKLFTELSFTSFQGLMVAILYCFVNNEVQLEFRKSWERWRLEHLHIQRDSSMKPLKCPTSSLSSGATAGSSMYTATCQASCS
Test: qHTS of GLP-1 Receptor Agonists; further: % of control where 0% means no effect
Settings: HEK293 GLP-1R CRE-luciferase, luminescence, 4-6 h, cells express a hypersensitive GLP-1R form; series mostly up to 45.6 µM; activation: at the top concentration
From the text: The overall goal of this project was to develop a novel assay for discovering small molecule ligands for class B1 G protein-coupled receptors (GPCRs). Very few agonists (or inverse agonists) with generally weak activity for this entire group of physiologically important receptors are known to date. To establish proof-of-principle that this critical bottleneck can be overcome with a suitable screening approach, our studies focused on the class B1 receptor for glucagon-like peptide-1 (GLP-1R), a potential therapeutic target for diabetes and neurodegenerative disease.
The assay was developed in a "mix and measure" format using a cell-based functional readout. Toward this goal, stably transfected HEK293 cell clones were established that co-express (i) a cAMP-responsive luciferase reporter gene, and (ii) GLP-1Rs that upon ligand interaction either stimulate (agonists) or inhibit (inverse agonists) luciferase activity. In different cell lines to be used for screening, expressed GLP-1Rs are specifically optimized for high sensitivity detection of either weak agonists (hypersensitive receptor) or inverse agonists (constitutively active receptor mutant). In addition, control cell lines were developed that express either the cAMP-responsive reporter gene without recombinant GLP-1Rs (enabling initial exclusion of GLP-1R independent effects of candidate probes), or the reporter gene together with wild type GLP-1Rs (for confirmation of probe activity at this receptor), or the reporter gene in combination with the constitutively active orphan receptor GPR119 (enabling initial exclusion of GLP-1R independent inhibitory effects of candidate inverse agonists).
To that end, this assay was optimized for 1536-well format and screened against the MLSMR.
NIH Molecular Libraries Probe Production Network [MLPCN]
NIH Chemical Genomics Center [NCGC]
PI Name: Martin Beinborn, Tufts Medical Center
In a white solid 1536-well plate, 6 uL of cells are dispensed in DMEM without phenol red, 10% Nu serum, and 1% pen-strep medium. The plates are then incubated for 12 hours at 37 deg C at 5% CO2 before 23 nL of compounds are added. After a 4-6 hr incubation at37 deg C and 5% CO2, 3 uL of detection reagent are added and after a 12 min incubation at RT, a luminescent read is obtained on the ViewLux.

| SMILES | activation | outcome |
| --- | --- | --- |
| CC1=Nc2cc(C(=O)N3CCC(C)CC3)ccc2Sc2ccc(Cl)cc21 | 0.558% (inactive) | – |
| Cc1cn([C@H]2CC(F)[C@@H](CO)O2)c(=O)[nH]c1=O (stereo partly specified) | 7% (inactive) | – |
| Cc1cccc(-n2c(=O)c3c(c4cc(C)ccc4n3C)n(CC(=O)Nc3ccccc3Cl)c2=O)c1 | 0.522% (inactive) | – |
| O=C(O)CCCCC(=O)O | -6.16% (inactive) | – |
| Cc1ccc(CCNC(=O)Cn2c(-c3cccs3)cc3cc(F)ccc32)cc1 | -0.201% (inactive) | – |
| CC(C)(O)c1ccccc1CC[C@H](SCC1(CC(=O)O)CC1)c1cccc(/C=C/c2ccc3ccc(Cl)cc3n2)c1 | 5.38% (inactive) | – |
| CO/N=C(\C(=O)N[C@@H]1C(=O)N2C(C(=O)O)=C(Cn3nnc(C)n3)CS[C@H]12)c1csc(N)n1 | -4.78% (inactive) | – |
| COc1ccc(CCNC(=O)CCCCn2c(=O)c3ccccc3n(Cc3ccccc3C)c2=O)cc1OC | 12.4% (inactive) | – |
| CCOc1ccc(CNCCSc2nnnn2C)cc1 | -0.857% (inactive) | – |
| CC(O)COc1ccccc1 (stereo unspecified) | -2.13% (inactive) | – |
| Cc1ccc(C(=O)Nc2ccc(OCc3cc(=O)n4c5c(sc4n3)CCCC5)cc2)cc1 | -0.745% (inactive) | – |
| COc1cc([C@@H]2c3cc4c(cc3[C@@H](O[C@@H]3O[C@@H]5CO[C@@H](C)O[C@H]5[C@H](O)[C@H]3O)[C@H]3COC(=O)[C@H]23)OCO4)cc(OC)c1OP(=O)(O)O | -0.904% (inactive) | – |
| Cn1c(=O)c2c(nc(NCCc3ccccc3)n2Cc2ccccc2Br)n(C)c1=O | 1.23% (inactive) | – |
| COc1ccccc1-c1ccnc2[nH]n(-c3ccccc3)c(=O)c12 | 0.335% (inactive) | – |
| CN(C)CCCn1c(-c2ccc(Cl)cc2)csc1=Nc1ccccc1 | 15.8% (inactive) | – |
| COc1cc(C[C@H]2NCCc3cc(O)c(O)cc32)cc(OC)c1OC | 25.4% (inactive) | – |
| O=C(Nc1cccc2cccnc12)c1cccc2c(Br)cccc12 | 0.0139% (inactive) | – |
| COc1ccc(CCNC(=O)CCc2c(C)nc3c(c(C)nn3-c3ccc(C)c(C)c3)c2C)c(OC)c1OC | -0.6% (inactive) | – |
| CCn1cc(C(=O)OCC(=O)Nc2cc(C)cc(C)c2)c(=O)c2ccc(C)nc21 | -2.48% (inactive) | – |

| SMILES | activation | outcome |
| --- | --- | --- |
| CN(CC(=O)Nc1ccccc1F)S(=O)(=O)c1ccc2c(c1)c(=O)n(C)c(=O)n2C | -1.36% (inactive) | – |
| Cc1c(O)cc2c(c1C)O[C@](C)(CCC[C@H](C)CCC[C@H](C)CCCC(C)C)CC2 | 7.18% (inactive) | – |
| COc1ccc(C2(C#N)CCC(C(=O)O)CC2)cc1OC1CCCC1 (stereo unspecified) | -2.56% (inactive) | – |
| Cc1ccc(NC(=O)c2oc3ccccc3c2NC(=O)Cc2cccs2)cc1 | 0.593% (inactive) | – |
| NNc1nnc(NN)c2ccccc12 | 12.5% (inactive) | – |
| O=C(C1CCCN(S(=O)(=O)c2cccc3nonc23)C1)N1CCN(c2ccccc2F)CC1 (stereo unspecified) | -1.48% (inactive) | – |
| COc1cccc(NC(=O)N(Cc2cn(C)c3ccccc23)C2CCCCCC2)c1 | -6.68% (inactive) | – |
| COc1ccc2[nH]c3c(c2c1)CCN(C(=O)CCC1CCCC1)C3c1ccc(F)cc1 (stereo unspecified) | 0.944% (inactive) | – |
| Nc1ccccc1N | 1.01% [at 96 µM] (inactive) | – |
| NNc1nnc(Cc2ccncc2)c2ccccc12 | -3.34% (inactive) | – |
| CC(=O)OCC(=O)[C@@]1(O)CC[C@@H]2[C@H]3CCC4=CC(=O)C=C[C@]4(C)[C@]3(F)[C@@H](O)C[C@@]21C | -1.89% [at 19.8 µM] (inactive) | – |
| CCC(CC)C(=O)N1CCc2cc(OC)c(OC)cc2C1COc1ccc(F)cc1 (stereo unspecified) | 18.6% (inactive) | – |
| CCC[C@H]1C(=O)N2C(N(C)C)=Nc3ccc(C)cc3N2C1=O | 2.77% [at 19.8 µM] (inactive) | – |
| C=C1C(=CC=C2CCC[C@@]3(C)[C@@H]2CC[C@H]3[C@H](C)CCCC(C)C)C[C@@H](O)C[C@@H]1O | 7.68% (inactive) | – |
| O=C1C(c2[nH]c3ccccc3c2O)=Nc2ccccc21 | 17.2% (inactive) | – |
| CC(=O)OC[C@H]1O[C@@H](O[C@H]2[C@H](O)[C@@H](OC(=O)c3ccccc3C(=O)O)[C@H](O)O[C@@H]2COC(C)=O)[C@H](O)[C@@H](OC(=O)c2ccccc2C(=O)O)[C@@H]1O | 5.47% (inactive) | – |
| COc1ccc(CNC(=O)c2cc3cccc(OC)c3oc2=O)cc1 | -5.88% (inactive) | – |
| O=C(C1CC1)N1CCc2cc(Br)cc(S(=O)(=O)N3CCN(c4ccccc4F)CC3)c21 | 0.0455% (inactive) | – |
| O=C(O)CCC(=O)O | -1.33% (inactive) | – |

| SMILES | activation | outcome |
| --- | --- | --- |
| COc1ccc(OC)c([C@H](O)CNC(=O)CN)c1 | 1.93% [at 19.8 µM] (inactive) | – |
| O=C(NC1CCCCC1)c1ccc2c(c1)N(Cc1ccc(Cl)cc1)C(=O)c1ccccc1S2=O (stereo unspecified) | -3.48% (inactive) | – |
| Cc1ccc(C)c(CN2C(=O)c3ccccc3S(=O)c3ccc(C(=O)N4CCOCC4)cc32)c1 (stereo unspecified) | -0.515% (inactive) | – |
| COc1ccc(S(=O)(=O)NCCSc2nnnn2-c2ccccc2)cc1 | 0.741% (inactive) | – |
| CC(=O)OC1C([N+]2(C)CCCCC2)C[C@H]2C3CC[C@H]4C[C@H](OC(C)=O)C([N+]5(C)CCCCC5)CC4(C)C3CCC12C (stereo partly specified) | -1.14% (inactive) | – |
| CCOC(=O)Cc1cccc(-c2cc(CCCCCCc3ccc(O[C@H]4O[C@H](COC(C)=O)[C@@H](OC(C)=O)[C@H](OC(C)=O)[C@@H]4OC(C)=O)c(-c4cccc(CC(=O)OCC)c4)c3)ccc2O[C@H]2O[C@H](COC(C)=O)[C@@H](OC(C)=O)[C@H](OC(C)=O)[C@@H]2OC(C)=O)c1 | 2.49% (inactive) | – |
| O=C(CCn1c(=O)c2ccccc2n(Cc2ccc(Cl)cc2)c1=O)NCc1ccc2c(c1)OCO2 | -0.608% (inactive) | – |
| COc1ccc(-c2nc3ccccc3s2)cc1NC(=O)COc1ccccc1C | 5.28% (inactive) | – |
| CSc1ccc(C2C(C(=O)Nc3ccccc3)=C(C)Nc3nc4ccccc4n32)cc1 (stereo unspecified) | 5.83% (inactive) | – |
| O=C(O)[C@@H](S)[C@H](S)C(=O)O | -4.55% (inactive) | – |
| CCC(C)C1OC2(C=CC1C)CC1CC(C/C=C(/C)C(OC3CC(OC)C(OC4CC(OC)C(NC(C)=O)C(C)O4)C(C)O3)C(C)/C=C\C=C3\COC4C(O)C(C)=CC(C(=O)O1)C34O)O2 (stereo unspecified) | -1.5% (inactive) | – |
| CC1(C)OC[C@@H](COC(=O)CCc2ccc(OC[C@@H](O)CNCCNC(=O)N3CCOCC3)cc2)O1 | – | inactive |
| CCc1nc2onc(C)c2c(=O)n1CC(=O)O | -2.43% (inactive) | – |
| CC1=C(C(=O)OCC2CCCCC2)C(c2c(F)cccc2Cl)CC(=O)N1 (stereo unspecified) | 0.542% (inactive) | – |
| CCCCCn1c(CCNC(=O)c2ccc(F)cc2)nc2ccccc21 | -6.1% (inactive) | – |
| O=c1cc2nc(-c3ccccc3)nc(SCCOc3ccc(Cl)cc3)n2[nH]1 | 0.394% (inactive) | – |
| C[C@H]1C[C@H]2[C@@H]3CCC4=CC(=O)C=C[C@]4(C)[C@@H]3C(=O)C[C@]2(C)[C@@]1(O)C(=O)CO | 8.98% (inactive) | – |
| COc1cc2c(cc1OC)CC(=O)N(CCCN(C)C[C@H]1Cc3cc(OC)c(OC)cc31)CC2 | -1.07% (inactive) | – |
